Data reported in PubChem BioAssay AID382 (SGCOxCompounds, 2006).
Active and inactive are the calls of the source. How the calls were made is not given here.

What follows are compounds tested against Dual specificity protein kinase CLK1 (Homo sapiens) (UniProt P49759) (assay: ligand-induced CLK1 melting temperature shift – biophysical, recombinant human kinase, DSF (AID 382)). Details: Recombinant CLK1, thermal shift (DSF), at 10 µM, protein 1.7 µM, buffer 10 mM HEPES, pH 7.5, NaCl 150 mM, with 50 µM L-Arg/L-Glu (1:1), stronger effect = higher value.
Chain of Dual specificity protein kinase CLK1 (Homo sapiens) (P49759 whole entry, looked up): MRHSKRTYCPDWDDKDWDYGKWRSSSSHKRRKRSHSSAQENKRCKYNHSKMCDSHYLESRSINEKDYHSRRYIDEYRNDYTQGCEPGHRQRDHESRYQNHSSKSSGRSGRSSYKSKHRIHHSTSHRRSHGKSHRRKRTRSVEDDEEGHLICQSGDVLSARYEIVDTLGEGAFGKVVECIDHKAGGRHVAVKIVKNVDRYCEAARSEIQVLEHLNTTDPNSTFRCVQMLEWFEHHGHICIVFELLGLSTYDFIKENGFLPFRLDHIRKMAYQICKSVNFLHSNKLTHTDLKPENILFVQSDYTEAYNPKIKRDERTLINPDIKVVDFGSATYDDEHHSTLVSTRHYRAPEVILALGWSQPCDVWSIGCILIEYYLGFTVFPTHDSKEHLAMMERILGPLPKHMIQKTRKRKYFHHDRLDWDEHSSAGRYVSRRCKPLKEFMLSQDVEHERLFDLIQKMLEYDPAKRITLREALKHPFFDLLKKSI

Tm shift, active:
COc1ccc(C(=O)c2sc(Nc3cccc(C(F)(F)F)c3)nc2N)cc1 3.7 Celsius
Nc1nc(Nc2ccccc2)sc1C(=O)c1ccc(F)cc1 3.2 Celsius
COc1ccc(Nc2nc(N)c(C(=O)c3ccc(OC)cc3)s2)cc1 4.5 Celsius

Same assay, conditions: Recombinant CLK1, thermal shift (DSF), at 10 µM, protein 2 µM, buffer 10 mM HEPES, NaCl 150 mM, stronger effect = higher value

Tm shift, active:
O=C1C(=O)C(c2ccc(O)cc2)Oc2cc(O)cc(O)c21 (configuration not stated) 4.8 Celsius
O=Nc1c(-c2c(O)[nH]c3ccc(I)cc23)[nH]c2ccccc12 5.14 Celsius
O=c1cc(-c2ccccc2)oc2cc(O)cc(O)c12 5.03 Celsius
O=c1c(O)c(-c2ccc(O)c(O)c2)oc2cc(O)ccc12 7.11 Celsius
Brc1c(Br)c(Br)c2n[nH]nc2c1Br 3.97 Celsius
N=C(N)SCCCn1cc(C2=C(c3c[nH]c4ccccc34)C(=O)NC2=O)c2ccccc21 10.3 Celsius

Same assay, conditions: Recombinant CLK1, thermal shift (DSF), at 10 µM, protein 2 µM, buffer 10 mM HEPES, NaCl 150 mM, with 50 mM Arg/Glu, stronger effect = higher value

Tm shift, active:
CCN1/C(=C/C(C)=O)Sc2ccc(OC)cc21 6.91 Celsius
FC(F)(F)Oc1cccc(-c2cnc3ccc(NC4CCOCC4)nn23)c1 5.17 Celsius
CC(C)[C@@H](CO)Nc1ccc2ncc(-c3ccc(C#N)cc3)n2n1 5.84 Celsius
Nc1nc(Nc2ccc(S(N)(=O)=O)cc2)nn1C(=S)Nc1c(F)cccc1F 11.8 Celsius

Same assay, conditions: Recombinant CLK1, thermal shift (DSF), at 10 µM, protein 2 µM, buffer 10 mM HEPES, pH 7.5, NaCl 150 mM, stronger effect = higher value

Tm shift, active:
c1csc(-c2cnc3ccc(NCC4CC4)nn23)c1 3.52 Celsius
c1ccc(-c2cnc3ccc(NCc4cccs4)nn23)cc1 3.23 Celsius
Clc1cccc(-c2cnc3ccc(NCCc4ccccn4)nn23)c1 4.83 Celsius
Clc1cccc(Nc2ccn3ncc(-c4ccsc4)c3n2)c1 3.45 Celsius

Same assay, conditions: Recombinant CLK1, thermal shift (DSF), at 10 µM, protein 2 µM, buffer 10 mM HEPES, pH 7.5, NaCl 150 mM, with 50 µM L-Arg/L-Glu (1:1), stronger effect = higher value

Tm shift, active:
CC(=O)Nc1cccc(-c2cnc3ccc(NC4CCOCC4)nn23)c1 8.8 Celsius
COCCNc1ccc2ncc(-c3cccc(C(C)=O)c3)n2n1 5.1 Celsius
CCN(CC)CCNC(=O)c1c(C)[nH]c(/C=C2\C(=O)Nc3ccc(Cl)cc32)c1C 6.6 Celsius
O=C1NC(=O)C(c2cn(CCCn3ccnc3)c3ccccc23)=C1Nc1ccccc1 5.8 Celsius
CNC(=O)c1cc(Oc2ccc(NC(=O)Nc3ccc(C)c(C(F)(F)F)c3)cc2)ccn1 4.9 Celsius
Fc1ccc(-c2cnc3ccc(NC4CCOCC4)nn23)cc1 5.3 Celsius
CC(C)[C@@H](CO)Nc1ccc2ncc(-c3cccc(C(F)(F)F)c3)n2n1 5.1 Celsius
O=c1[nH]c(O)c2c1c1c3ccccc3nc1n1cncc21 4.5 Celsius
CCCCc1c(-c2ccc(O)cc2)[nH]c2nccnc12 3.5 Celsius
CC(=O)c1cccc(-c2cnc3ccc(NC4CCOCC4)nn23)c1 5.2 Celsius
N#CCCc1ccc2c(c1)-c1[nH]c3ccc(-n4oo4)cc3c1CC(=O)N2 3.1 Celsius
Nc1cccc(-c2cnn3ccc(Nc4cccc(Cl)c4)nc23)c1 3.6 Celsius
c1cncc(-c2cnc3ccc(NC4CCOCC4)nn23)c1 3.3 Celsius
CCC(CO)Nc1ccc2ncc(-c3ccc(CO)cc3)n2n1 (configuration not stated) 5.3 Celsius
COCCNc1ccc2ncc(-c3cccc(Cl)c3)n2n1 3.6 Celsius
